Assay outcomes: PubChem BioAssay, National Center for Advancing Translational Sciences (NCATS)
DT40 TDP1 no CPT – qHTS for Inhibitors of human tyrosyl-DNA phosphodiesterase 1 (TDP1): qHTS in cells in absence of CPT; DT40 Tdp1-/- hTDP1 cells, no CPT, ATP luminescence, 48 h; Potency, µM (top dose mostly 46.2 µM), inactives show at the highest dose activity change, negative = growth inhibition, actives largely listed as inhibitors; 420,000 compounds, 15% hits; AID 686978, 2013; note: nearly all actives have a fitted effect of over 55% in size
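Growth of hTDP1-complemented DT40 Tdp1-knockout cells is measured by ATP luminescence after at least 48 hr compound exposure at 37 °C, with DMSO substituting for the 20 nM CPT used in the parallel screen.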
KB-V1 MDR tox – kills drug-selected multidrug resistant KB-V1 cells | 400,000 compounds, 3.4% hits | KB-V1 MDR cells viability, CellTiter-Glo, 72 h | Potency, µM (series often up to 46.1 µM), actives largely listed as cytotoxic | AID 1347076; note: nearly all actives have a fitted effect of over 60% in size
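In this primary screen, KB-V1 cells overexpressing P-gp are incubated with library compounds (lowest to highest concentration) for 72 h at 37 degrees C before a luminescent ATP viability read.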
DT40 TDP1 CPT – DT40-hTDP1 cell growth loss with CPT. chicken DT40 Tdp1-/-;hTDP1 cells + 20 nM CPT, ATP luminescence, 48 h. Potency, µM (top dose mostly 46.2 µM), inactives show top-dose activity change, negative = growth inhibition, most hits filed as inhibitors. 420,000 compounds, 12% hits. AID 686979; note: nearly all actives have a fitted effect of over 55% in size
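Chicken DT40 Tdp1-/- cells stably complemented with human TDP1 were seeded at 400 cells/well in medium containing 20 nM camptothecin, exposed to pin-transferred compounds, and grown at 37 °C for at least 48 hr. Viability was read as ATP luminescence.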
KB-3-1 cytotox – KB-3-1 parental cell cytotoxicity | KB-3-1 viability, CellTiter-Glo ATP luminescence, 72 h | Potency, µM (highest dose often 46.1 µM), most hits filed as cytotoxic | AID 1347075 | 400,000 compounds, 1.4% hits; note: nearly all actives have a fitted effect of over 60% in size
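Viability of parental KB-3-1 cells, measured by CellTiter-Glo luminescence, followed a 72 h incubation at 37 °C with pinned compounds in phenol-red-free DMEM containing 10% FBS.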
HT1080 IDH1KD tx – toxicity to HT-1080 IDH1 knockdown cells (counter line); HT-1080 IDH1 knockdown viability, ATP luminescence, 48 h; Potency, µM (series often up to 46.1 µM), for the others: top-dose activity, negative = toxicity, actives largely listed as cytotoxic; 360,000 compounds, 2% hits; AID 686971;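 note: 0% = DMSO wells and -100% = cell-free medium wells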
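Luminescent ATP read-out (CellTiter-Glo, 10 min at room temperature) after 48 h compound exposure at 37 °C gave viability of IDH1-knockdown HT-1080 cells. Activity was normalised to DMSO and cell-free wells, then fitted as concentration-response curves.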
HT1080-NT tox – kills 2HG-producing HT-1080-NT fibrosarcoma cells | HT-1080-NT fibrosarcoma viability, CellTiter-Glo ATP luminescence, 48 h | Potency, µM (top dose mostly 46.1 µM), for inactives: top-dose activity, negative = less viability, hits mostly cytotoxic | 360,000 compounds, 1.6% hits;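 note: NT is the 2HG producing partner of a matched IDH1 knockdown line; 0% = DMSO-treated cells and -100% = media-only wells without cells; nearly all actives have a fitted effect of over 55% in size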
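Compounds were tested in concentration-response format on HT-1080-NT cells for 48 hours at 37 degrees C. Cell viability came from CellTiter-Glo luminescence; curves were classified by r2, response magnitude and activity.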
* hit, by the source's call; i = inactive; u = inconclusive; x = not tested or not shown; ! = not active in a repeat; [ ] = dose if it differs, or a comment. Only some compounds are listed: those with a hit (about 19% of all), similar ones and a draw of the others. Calls come from the whole dose curve; as a rule, active = well fitted curve in the direction sought with a large enough effect; inconclusive = small, poorly fitted or top-dose-only effect, or another doubt; inactive = no such curve, though single readings can be large; an effect the other way counts as inactive or inconclusive. Unless noted, % is set by controls: 0 for no effect and ±100 for the full control effect; potency is the fitted concentration of half-maximal effect.

SMILES | DT40 TDP1 no CPT | KB-V1 MDR tox | DT40 TDP1 CPT | KB-3-1 cytotox | HT1080 IDH1KD tx | HT1080-NT tox
COc1cc2sc(-c3ccc(S(C)(=O)=O)cc3)c(C(=O)NCCCCO)c2cc1OC | -6% | i | 5% | i | 13% | 13%
COC(=O)c1cccc(Nc2c(-c3ccc(OC)cc3)nc3nc[nH]n23)c1 | u | i | 21µM* | i | x | x
CNc1cnc(-c2ccsc2)cn1 | 1% | i | 7% | i | 12% | 7%
Cn1nc2c(c1C(=O)N1CCCC(C(=O)c3cc(F)ccc3F)C1)CCCC2 (configuration not stated) | -36% | i | 16µM* | i | -3% | -8%
CCOc1ccc(NC(=O)c2cnc3sc(N4CCOCC4)nn3c2=O)cc1 | -11% | x | 2% | x | x | x
CCOc1ccc(S(=O)(=O)Nc2ccc(C(=O)NCC(c3ccccc3)N(C)C)cc2)cc1 (configuration not stated) | 3% | i | 0% | i | 4% | -2%
Cc1cccc(-c2nc3nc(C)cc(NC(C)c4ccccc4)n3n2)c1 (configuration not stated) | x | u | x | i | x | x
CC(C)c1ccc(OCC(O)CNC(C)c2ccccc2)cc1 (configuration not stated) | 16µM* | i | 16µM* | u | 18µM* | 23µM*
Cc1nn(-c2ccc(F)cc2)c(Cl)c1C(=O)N(C)CC(=O)Nc1cccc(F)c1 | 15µM* | u | u | i | 2% | -6%
COc1ccc(CC(=O)NCCc2sc(-c3ccc(Cl)cc3)nc2C)cc1OC | 21µM* | i | u | i | x | x
Nc1c(N(CCC2=CCCCC2)C(=O)c2ccccc2F)c(=O)[nH]c(=O)n1Cc1ccccc1 | -25% | u | u | i | -5% | 5%[9.24 µM]
COc1ccccc1OCCn1cc(/C=N/NC(=O)c2ccncc2)c2ccccc21 | 18µM* | i | -28% | i | -13% | -26%
CCC1CCCCN1C(=O)CSc1nnc(-c2c[nH]c3ccccc23)o1 (configuration not stated) | u | i | 21µM* | i | -12% | -16%
O=C(Cc1ccc(OCc2ccccc2)cc1)NCc1ccc2c(c1)OCO2 | 7.3µM* | i | u | i | 3% | 24%
Cn1ccc2c(OCC(=O)Nc3cc(C(F)(F)F)ccc3Cl)cccc2c1=O | 15µM* | i | 26µM* | i | x | x
Cc1ccccc1NC(=O)c1ccc(F)c(S(=O)(=O)NC2CCCC2)c1 | -10% | x | 6% | x | x | x
CN(C)c1ccc(CN(CC2CCCO2)C(=O)c2ccc(Br)cc2)cc1 (configuration not stated) | -78% | x | u | x | x | x
CC(C)(C)N1C(=O)[C@H]2[C@@H](c3ccc(Br)cc3)N3C(=O)N(c4cccc(F)c4)C(=O)[C@@]3(Cc3ccccc3)[C@H]2C1=O | u | i | u | i | 4% | 9%
COc1cccc(NC(=O)COC(=O)c2c(NC(C)=O)sc(C)c2C)c1 | 4% | u | -24% | i | 4% | -5%
O=C(Nc1nc(-c2ccncc2)cs1)c1ccc(F)cc1 | -8% | i | 5% | i | 3% | 1%
COc1ccc(NC2CCCN(C(=O)c3ccc(C)c(N4CCNC4=O)c3)C2)cc1 (configuration not stated) | -7% | x | -15% | x | 5% | -4%
O=C(NCC(=O)N(Cc1ccco1)C(C(=O)NC1CCCCC1)c1ccncc1)c1cccs1 (configuration not stated) | -24% | i | 14% | i | 6% | 1%
CCCCn1nnnc1C(c1ccccc1)N1CCN(c2c(Cl)cncc2Cl)CC1 (configuration not stated) | 16µM* | i | u | i | u | u
COc1ccc(-n2cc(CNCCCn3ccnc3)c(-c3ccccc3Cl)n2)cc1 | u | i | u | i | -16% | -16%
COc1ccccc1NC(=O)CCC(=O)c1ccc(-c2ccccc2)cc1 | 23µM* | i | u | i | -7% | -10%
SMILES | DT40 TDP1 no CPT | KB-V1 MDR tox | DT40 TDP1 CPT | KB-3-1 cytotox | HT1080 IDH1KD tx | HT1080-NT tox
O=C(NCCCNC(=O)c1ccccc1)c1ccccc1 | -16% | i | -2% | i | 9% | 0%
Cc1ccc(CCNS(=O)(=O)c2ccc(C)cc2)cc1 | -18% | i | u | i | 2% | -4%
Cc1ccccc1C(=O)Nc1ccnn1C1CCN(Cc2cccnc2)CC1 | 2% | x | 0% | x | 3% | -2%
O=C(NCc1nnc(SCC(=O)N2CCCC2)o1)c1ccc(F)cc1 | 18% | i | 8% | i | 19% | 2%
Cn1c(=O)c2sccc2n2c(CCCC(=O)Nc3ccc(Oc4ccccc4)cc3)nnc12 | 16µM* | x | u | x | x | x
CC(C)[C@H](N)C(=O)N[C@H]1CCC2C3CC=C4C[C@@H](O)CC[C@]4(C)C3CC[C@@]21C (some centres not stated) | u | i | u | i | u | 18µM*
O=C(N/N=C/c1ccccc1C(=O)O)c1ccccc1Br | -3% | i | 19% | i | -2% | 18%
COc1ccc(CC(=O)NCC(c2ccc(N(C)C)cc2)N2CCOCC2)cc1OC (configuration not stated) | u | i | u | i | x | x
O=c1[nH]c(CSc2ccccn2)nc2c1cnn2-c1ccccc1 | u | 21µM* | u | i | 1% | 0%
CC(C)(C)OC(=O)NCCCCCc1nnc(SCc2cccc(F)c2)o1 | 9.2µM* | u | u | i | 1% | -30%
O=C(c1ccc2c(c1)N(Cc1ccc(F)cc1)C(=O)c1ccccc1S2=O)N1CCOCC1 (configuration not stated) | 3% | i | -10% | i | x | x
CCC(=O)c1ccc(OCC(O)CNC(C)c2ccccc2)cc1 (configuration not stated) | u | i | u | i | -14% | -25%
O=C(COc1ccccc1)NCc1ccc2c(c1)CCN2C(=O)c1ccccc1 | 6.5µM* | u | 12µM* | u | x | x
